# Assay results: PubChem BioAssay (NCATS)
# Results filed as inconclusive are left out. Active and inactive are the calls of the source. Calls come from the whole dose curve.
# Assay: Cytotoxicity counterscreen for inhibitors of SARS-CoV-2 cell entry (AID 1645845); note: nearly all actives have a fitted effect of over 50% in size
# Details: cell viability (SARS-CoV-2 entry assay cells); series mostly up to 57.1 µM; activity change, negative = cytotoxicity: at the top concentration
# Description: Assay Provider: Wei Zheng, Ph.D.
# National Center for Advancing Translational Sciences, National Institute of Health, Rockville, MD.
# SARS-CoV-2 spike protein, within the viral envelope, mediates viral attachment and infection of host cells. The SARS-CoV-2 spike protein specifically binds to the host receptor ACE2 (Angiotensin-converting enzyme 2). This interaction promotes endocytosis of the viral particle, additional events lead to viral-host cell membrane fusion and release of the viral contents, allowing viral replication.
# While SARS-CoV-2 requires BSL-3 facilities for live virus work, pseudo-typed partices (PP) that incorporate SARS-CoV-2 spike proteins without replication elements could facilitate studies on viral entry mechanisms in a BSL-2 setting. This PP cell entry assay could also enable screening of small molecule compound libraries in BSL-2 setting to identify inhibitors of SARS-CoV-2 cell entry. To eliminate false positive compounds, ATP content cytotoxicity assay was screened in the same cell line.
# SEQUENCE No. (e.g., 1, 2, 3, etc.); […] (e.g., Cells, Incubation, Reagent, etc.); VALUE and DESCRIPTION.
# 1. Cells. Seed 1500 HEK293-ACE2 cells (Expi293F with stable expression of human ACE2) in 2 uL/well media (DMEM, 10% FBS, 1x L-glutamine, 1x Pen/Strep, 1 ug/ml puromycin) in white 1536-well assay plates (Greiner #782073).
# 2. Incubation. Incubate at 37 C with 5% CO2 overnight (~16 h).
# 3. Compounds. Dispense 23 nL/well compounds in DMSO via pin transfer.
# 4. Incubation. Incubate for 1 h at 37C 5% CO2.
# 5. Reagent. Dispense 2 uL/well of media (DMEM, 10% FBS, 1x L-glutamine, 1x Pen/Strep, 1 ug/ml puromycin).
# 6. Incubation. Incubate at for 48h at 37C 5% CO2
# 7. Reagent. Dispense 4 uL/well of ATPLite 1step luminescence assay reagent (PerkinElmer #6016739).
# 8. Incubation. Incubate for 15 min at room temperature.
# 9. Detection. Read luminescence signal (Viewlux plate reader, PerkinElmer). Data was normalized with wells containing cells as 100%, and wells without cells (media only control) as 0%.
# % is set by controls: 0 for no effect and ±100 for the full control effect; potency is the fitted concentration of half-maximal effect.
Structure (SMILES),outcome,Potency,"activity change, negative = cytotoxicity"
CC[N+]1(C)C2CC(OC(=O)[C@H](CO)c3ccccc3)CC1[C@@H]1O[C@H]21 (stereo not given in full),inactive,,
O=C(O)c1ccc(CN2CCC(CN[C@@H]3C[C@H]3c3ccccc3)CC2)cc1,inactive,,
COc1cc2nc(-c3cc(F)ccc3O)nc(N[C@@H]3CNC[C@H]3C(C)(C)O)c2cc1OC,,3.98 µM (active),
Cc1cc(C)cc(NC(=O)Cc2ccc(OC(C)(C)C(=O)O)cc2)c1,,,-12.4% (inactive)
C[C@H]1O[C@H](O[C@H]2[C@H](O)[C@@H](O)[C@@H](O[C@H]3[C@H](O)[C@@H](O)C(O)O[C@@H]3CO)O[C@@H]2CO)[C@H](O)[C@@H](O)[C@@H]1N[C@H]1C=C(CO)[C@@H](O)[C@H](O)[C@H]1O (stereo not given in full),inactive,,
COC1CCC(N2C(=O)CNc3ncc(-c4ccc(C(C)(C)O)nc4)nc32)CC1 (stereo not given),,7.94 µM (active),
CCN1C[C@@]2(COC)C3[C@@H](OC)C4[C@@H]1[C@@]3(C1C[C@]3(O)[C@H](OC(=O)c5ccccc5)C1[C@]4(OC(C)=O)[C@@H](O)[C@@H]3OC)[C@@H](OC)C[C@H]2O (stereo not given in full),inactive,,
COc1ccc(C[C@H](C)NC[C@@H](O)c2ccc(O)c(NC=O)c2)cc1,,,-16.9% (inactive)
CN1CCC(c2c(O)cc(O)c3c(=O)cc(-c4ccccc4Cl)oc23)C1CO (stereo not given),,,-22.6% (inactive)
Cc1nc(NC(=O)N2CCCC2C(N)=O)sc1-c1ccnc(C(C)(C)C(F)(F)F)c1 (stereo not given),,,-13% (inactive)
Nc1nc(OC(c2ccc(-c3cccc(F)c3)cc2)C(F)(F)F)cc(-c2ccc(C[C@H](N)C(=O)O)cc2)n1 (stereo not given in full),inactive,,
CSCCNc1nc(SCCC(F)(F)F)nc2c1ncn2[C@@H]1O[C@H](COP(=O)(O)OP(=O)(O)C(Cl)(Cl)P(=O)(O)O)[C@@H](O)[C@H]1O,,,4.15% (inactive)
C=C1CCN([C@H](C)[C@](O)(Cn2cncn2)c2ccc(F)cc2F)CC1,inactive,,
CCOC(=O)[C@H](CCc1ccccc1)N[C@H](C)C(=O)N1C2CCCCC2C[C@H]1C(=O)O (stereo not given in full),inactive,,
CS(=O)(=O)OCCCNCCCOS(C)(=O)=O,inactive,,
OCCOc1ccc(/C(=C(/CCCl)c2ccccc2)c2ccccc2)cc1,,inactive,
COC12C(COC(N)=O)C3=C(C(=O)C(C)=C(N)C3=O)N1CC1C2N1C (stereo not given),,,-24.2% (inactive)
CC(C)c1cc(CNc2nc(Nc3cc(C4CC4)[nH]n3)cc(N3CCN(C)CC3)n2)on1,,12.6 µM (active),
CC(C)(C)NCC(O)COc1ccccc1C1CCCC1 (stereo not given),,,-12.7% (inactive)
NS(=O)(=O)c1ccc(-n2nc(C(F)(F)F)cc2-c2ccc(F)cc2)cc1,,,-20.2% (inactive)

Structure (SMILES),outcome,Potency,"activity change, negative = cytotoxicity"
COC1CC(C(=O)c2ccc3c(N)ncc(-c4ccc(-c5cnn(C)c5)cc4)c3n2)C1 (stereo not given),inactive,,
C[N+]1(C)C2CC[C@H]1CC(OC(=O)C(O)c1ccccc1)C2 (stereo not given in full),inactive,,
CC(C)(C)C(=O)N1N=CC[C@H]1c1ccccc1,,,0.217% (inactive)
Cc1ncc([N+](=O)[O-])n1CCOC(=O)c1ccccc1,inactive [at 114 µM],,
C[C@@H]1O[C@@H](O[C@@H]2/C=C/C=C/C=C\C=C\C[C@H](C)OC(=O)/C=C/[C@H]3O[C@@H]3C[C@H](O)C[C@]3(O)C[C@@H](O)[C@@H](C(=O)O)[C@H](C2)O3)[C@H](O)[C@H](N)[C@@H]1O,,,1.93% [at 11.3 µM] (inactive)
C[C@H]1O[C@]2(CS1)CN1CCC2CC1,inactive,,
CNC(=O)C[C@@H](N)C(=O)N[C@@H](C(=O)N[C@@H]1C(=O)N2[C@@H]1SC(C)(C)[C@@H]2C(=O)O)c1ccc(O)cc1,inactive,,
C=C[C@]1(C)C[C@@H](OC(=O)CSCCN(CC)CC)[C@]2(C)[C@H](C)CC[C@]3(CCC(=O)[C@H]32)[C@@H](C)[C@@H]1O,,,-10.1% (inactive)
CCNCCS(=O)(=O)NC[C@@]1(c2ccccc2)SC(NC(=O)C(C)(C)C)=NN1C(=O)C(C)(C)C,,,-7.63% (inactive)
CC1(C)[C@@H](O)CC[C@]2(C)[C@H]3C(=O)C=C4[C@@H]5C[C@@](C)(C(=O)O)CC[C@]5(C)CC[C@@]4(C)[C@]3(C)CC[C@@H]12,,,2.73% (inactive)
C[C@@H]1Cc2c([nH]c3ccccc23)[C@@H](c2c(F)cc(/C=C/C(=O)O)cc2F)N1CC(C)(C)F,inactive,,
CS(=O)(=O)c1ccc(-c2nnc(/C=C/c3nnc(-c4ccc(C#N)cc4)o3)n2-c2ccccc2Cl)nc1,inactive,,
COc1ccnc2[nH]cc(C(=O)C(=O)N3CCN(C(=O)c4ccccc4)C[C@H]3C)c12,,,-18.5% (inactive)
COc1ccc(S(=O)(=O)N[C@@H](CNc2nc(C)nc(N3CCC(c4ccc5c(n4)NCCC5)CC3)c2C)C(=O)O)cc1,,,-1.5% (inactive)
CC(C)(C)S(=O)(=O)c1ccc2nccc(Nc3n[nH]c4ccc(F)cc34)c2c1,,,0.933% (inactive)
CCCCCCCCCCCCCCCCOCCCOP(=O)(O)COC(CO)Cn1ccc(N)nc1=O (stereo not given),,,-8.34% (inactive)
Cc1cc(C)cc(Oc2ccc(CNC(=O)[C@H](C)N)cc2C)c1,inactive,,
C[C@]12C=CC(=O)C=C1CC[C@@H]1[C@@H]2[C@@H](O)C[C@@]2(C)[C@H]1CC[C@]2(O)C(=O)COC(=O)c1cccc(S(=O)(=O)O)c1,inactive,,
Cc1c(F)cccc1NC(=O)Nc1ccc(Cl)c(S(=O)(=O)[C@H]2CCCNC2)c1O,,,0.156% (inactive)
CC(C)CN(C[C@@H](O)[C@H](Cc1ccccc1)NC(=O)O[C@H]1CCOC1)S(=O)(=O)c1ccc(N)cc1,inactive,,
